High-throughput results as filed in PubChem.
HTT promoter inh: inhibits huntingtin promoter activity; HEK293 HTT promoter firefly luciferase reporter, 24 h; Potency, µM (top dose mostly 57.5 µM), without a hit: top-dose activity change, negative = inhibition, usual class: inhibitors; hit rate 0.93% among 48,000; note: nearly all actives have a fitted effect of over 50% in size
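Firefly luciferase readout (Dual-Glo, 10 min RT) after 24 h, 37 °C compound exposure (final up to 57.5 uM) of HEK293 reporter cells cultured 24 h beforehand; PTC124 at 50 uM final as control inhibitor; activity scaled vehicle 0%, zero RLU -100%.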
GALC G270D act: raises human GALC G270D mutant activity in cells; Potency, µM (titrated, usually from 57.5 µM), usual class: activators; P54803; hit rate 0.1% among 45,000; 145M-Twi-hGALC-G270D cells (Twitcher mouse brain line with human GALC G270D), HMU-beta-Gal fluorescence, 48 h; AID 1159614; note: 0% is about no effect; nearly all actives have a fitted effect of over 65% in size
Target sequence (P54803 whole entry G286D): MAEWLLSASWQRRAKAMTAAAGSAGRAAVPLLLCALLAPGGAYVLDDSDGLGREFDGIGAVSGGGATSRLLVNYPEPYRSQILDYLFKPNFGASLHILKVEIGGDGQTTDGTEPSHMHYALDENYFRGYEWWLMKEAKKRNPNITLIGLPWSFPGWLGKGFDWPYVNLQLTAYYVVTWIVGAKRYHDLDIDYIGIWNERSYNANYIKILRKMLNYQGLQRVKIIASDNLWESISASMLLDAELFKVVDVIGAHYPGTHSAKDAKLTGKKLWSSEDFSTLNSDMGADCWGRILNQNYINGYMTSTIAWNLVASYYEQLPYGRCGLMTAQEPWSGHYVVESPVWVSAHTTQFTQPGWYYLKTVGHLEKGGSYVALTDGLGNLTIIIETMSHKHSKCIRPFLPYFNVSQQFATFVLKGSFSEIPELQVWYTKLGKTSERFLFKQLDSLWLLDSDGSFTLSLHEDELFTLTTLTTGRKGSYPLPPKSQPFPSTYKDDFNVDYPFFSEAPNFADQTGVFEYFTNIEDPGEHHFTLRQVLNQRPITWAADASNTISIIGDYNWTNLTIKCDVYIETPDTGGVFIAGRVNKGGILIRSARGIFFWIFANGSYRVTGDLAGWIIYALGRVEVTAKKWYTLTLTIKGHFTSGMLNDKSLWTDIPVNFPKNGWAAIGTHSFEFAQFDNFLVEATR
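Live 145M-Twi cells (Twitcher mouse brain-derived, GALC-null) stably expressing human GALC-G270D, with a wild-type GALC line, were compound-treated. Residual GALC activity was then read as fluorescence from 0.1 mM final HMU-β-gal at pH 5.2; higher signal means activation.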
HTT-AS promoter: activators of huntingtin-antisense promoter activity | HEK293 HTT-AS promoter firefly luciferase reporter, 24 h; response scale: percent change from vehicle, -100% = no light | Potency, µM (highest dose often 57.5 µM), inactives show at the top dose activity change, positive = activation, hits mostly activators | hit rate 0.24% among 48,000 | AID 1508624; note: nearly all actives have a fitted effect of over 55% in size
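HEK293 cells carrying firefly luciferase reporters were seeded at 2,500 per well in Opti-MEM and cultured for 24 h. They were then treated with compounds at up to 57.5 uM final for 24 h at 37 degrees C before Dual-Glo luminescence readout.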
NTMT1 inhibitor: inhibitors of human N-terminal methyltransferase NTMT1 | Q9BV86 | NTMT1 MTase-Glo SAH luminescence, purified enzyme | Potency, µM (highest dose often 114 µM), inactives show at the highest dose activity change, negative = inhibition, most hits filed as inhibitors | hit rate 2.5% among 59,000 | AID 1645870;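 note: plate controls were DMSO vehicle for no effect and no enzyme for full effect; nearly all actives have a fitted effect of over 65% in size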
An asterisk follows results filed as active; i = inactive; ? = inconclusive; · = no result given; ! = a repeat was not active; [ ] = another dose, or the depositor's remark. Only some compounds are listed: those with a hit (about 2.7% of all), similar ones and a draw of the others. Calls come from the whole dose curve; as a rule, active = well fitted curve in the direction sought with a large enough effect; inconclusive = small, poorly fitted or top-dose-only effect, or another doubt; inactive = no such curve, though single readings can be large; an effect the other way counts as inactive or inconclusive. Potency is the fitted concentration of half-maximal effect.

SMILES	HTT promoter inh	GALC G270D act	HTT-AS promoter	NTMT1 inhibitor
CC(C)CCNS(=O)(=O)c1ccc(N2CCCCS2(=O)=O)cc1	14µM*	i	-21%	1%
COc1ccc(CCN2CCN(CCCc3ccccc3)CC2)cc1OC	-2%	·	-12%	89µM*!
CCCOCc1cc(CN2CCN(c3cccc(Cl)c3)CC2)c(O)c2ncccc12	8.9µM*	i	-38%	16%
COCC(=O)N1CCc2cc(-c3csc(NC(=O)c4cc(OC)cc(OC)c4)n3)ccc21	·	·	·	-17%[57.5 µM]
O=C(OCC12OC1C=CC(OC(=O)c1ccccc1)C2O)c1ccccc1 (stereo unspecified)	·	·	·	11%[29.8 µM]
Cc1nc(-c2ccc(OCC(C)C)c(C#N)c2)sc1C(=O)O	5µM*!	i	-81%	?
Cc1c(C(=O)Nc2ccc(C(=O)O)cc2)nnn1-c1ccccc1	2.5µM*	i	-91%	0%
NC1(c2ccc(-c3nc4ccn5c(=O)[nH]nc5c4cc3-c3ccccc3)cc2)CCC1	?	i	-25%	50µM*!
CCCCOCc1cc(CN2CCN(c3cccc(Cl)c3)CC2)c(O)c2ncccc12	?	i	-39%	14%
O=C(Nc1ccc(C(=O)Nc2nccs2)cc1)c1ccc2ccccc2c1	·	·	·	-7%
Cc1cccc(NC(=O)CSc2nnc(-c3cccs3)o2)c1	89%	i	25µM*	18%
CC1(COc2ccc3c(c2)ncn3-c2ccc3cccc(N4CCC(N)CC4)c3n2)COC1	?	·	-51%	22µM*!
CC(=O)Nc1sc2c(c1-c1ccc3nonc3c1)CCNC2	·	·	·	4%
COc1ccccc1CNC(=O)CSc1ncc2c(n1)-c1ccccc1N(Cc1ccc(C)cc1)S2(=O)=O	-6%	i	-8%	79µM*
CN(C)CCOc1ccc(-c2nc(-c3ccc4c(c3)CC/C4=N\O)c(-c3ccncc3)[nH]2)cc1	·	·	·	28µM*
COc1ccccc1NC(=O)CCS(=O)(=O)c1cc2c3c(c1)CCN3C(=O)CC2	4%	i	2%	-2%
Cc1nn(-c2ccc(F)cc2)c(-n2cccc2)c1C(=O)N1CCN(c2ccc(F)cc2)CC1	28µM*	i	-34%	?
Cc1c(-c2ccc(Cl)cc2)c(=O)oc2c(CN3CCN(C)CC3)c(O)ccc12	-13%	i	-19%	-2%
Cc1cc(N)c2cc(NC(=O)Nc3ccc4nc(C)cc(N)c4c3)ccc2n1	-6%	i	-11%	20µM*
C=C1[C@H](OC(C)=O)[C@H]2[C@@H](OC(C)=O)[C@](C)(OC(C)=O)C[C@]2(OC(C)=O)C(=O)[C@H](C)/C=C/C(C)(C)C(=O)[C@H](OC(=O)C(C)C)[C@H]1OC(C)=O	·	·	·	6%[12.6 µM]
Cc1cccc(N2CCN(C(=O)Cn3c(C)c4cnn(-c5ccccc5)c(=O)c4c3C)CC2)c1C	10µM*	i	-49%	-1%
NCCCCC(=O)Nc1ccc(Cl)cc1C(=O)c1ccc[nH]1	·	·	·	8%
CCCOc1ccc(C(=O)Nc2ccc(NC(=O)c3ccccc3)c(C)c2)cc1	-6%	i	-8%	-2%
COCCCOc1ccnc(CS(=O)c2nc3ccccc3[nH]2)c1C (stereo unspecified)	15%	i	13%	18µM*!
Cc1ccn2c(Nc3ccc4c(c3)OCCO4)c(-c3ccc(Cl)s3)nc2c1	22%	i	?	?
SMILES	HTT promoter inh	GALC G270D act	HTT-AS promoter	NTMT1 inhibitor
CC1(CCOC2OC(CO)C(O)C(O)C2O)CCC23OC2(C1)C(O)CC1C(C)(C(=O)O)CCCC13C (stereo unspecified)	·	·	·	-3%[29.8 µM]
CCOc1ccc(CNc2ccc(-c3nc4ccccc4[nH]3)cc2)cc1	·	·	·	-1%[57.5 µM]
N#Cc1cnc2c(Cl)cc(NCc3cn(CCN4CCCCCC4)nn3)cc2c1Nc1ccc(F)c(Cl)c1	·	·	·	10µM*
COc1ccc2nc(S(=O)Cc3ncc(C)c(OC)c3C)[nH]c2c1 (stereo unspecified)	-27%	i	-29%	32µM*!
Cc1ccc(S(=O)(=O)Nc2cnccc2C(=O)Nc2nc(-c3ccccc3F)cs2)cc1	·	·	·	-19%
NC(=O)NCCCC(NC(=O)Cc1ccccc1)C(=O)O (stereo unspecified)	·	·	·	-12%[57.5 µM]
CN(CCOc1ccc(-c2ccc3c(c2)OCO3)cc1C(C)(C)C)CC(=O)O	·	·	·	-6%
Cc1cccc(C)c1SC1=NS(=O)(=O)c2ccccc21	·	·	·	10%
COc1cc(-c2cn(C)c(=O)c3cnccc23)cc(OC)c1CN(C)C	·	·	·	4%
COc1ccc(OC)c(CNC(=O)c2ccc3c(c2)c(C)c(C)n3C)c1	-5%	i	-11%	89µM*
Cc1ccccc1C(=O)Nc1nc2nc(-c3ccccc3)cc(=O)n2[nH]1	-17%	i	0%	11%
O=C(Cn1nc2c(cc1=O)CCCC2)NCc1ccc(Cl)cc1	-24%	i	-32%	13%
COc1cc2c(cc1NC(=O)C(C)Oc1ccccc1)oc1ccccc12 (stereo unspecified)	32%	i	4µM*	2%
CC(=O)Nc1cc(Oc2ccc3c(nc(Nc4ccc(F)cc4F)n3C)c2C)ccn1	·	·	·	18%
Oc1ccc(O)cc1	-6%	i	-22%	35µM*
Cc1ccc(C)c(CN2C(=O)c3ccccc3S(=O)c3ccc(C(=O)N4CCC(C)CC4)cc32)c1 (stereo unspecified)	?	i	-38%	-2%
CC1(C)CC[C@]2(C(=O)O[C@@H]3O[C@H](CO)[C@@H](O)[C@H](O)[C@H]3O)CC[C@]3(C)C(=CCC4[C@@]5(C)C[C@@H](O)[C@H](O)[C@](C)(C=O)C5CC[C@]43C)[C@@H]2[C@@H]1O (stereo partly specified)	·	·	·	7%[12.6 µM]
COc1ccc(C(=O)NC(c2ccccc2Cl)c2cc(Cl)c3cccnc3c2O)cc1 (stereo unspecified)	8.9µM*	i	-41%	29%
CCOC(=O)c1nnc(N[S+](=O)([O-])c2ccc(NC(=O)Cc3ccc(Cl)c(Cl)c3)cc2)s1	·	·	·	79µM*
Cc1ccc(OCCSc2nc3ccccc3n2CC(=O)N2CCCCC2)cc1C	-15%	i	-30%	18%
O=C1OC2(c3ccccc31)c1cc(I)c(O)c(I)c1Oc1c2cc(I)c(O)c1I	-7%	i	-25%	1µM*
CCCCCCOC(=O)/N=C(\N)c1ccc(NCc2nc3cc(C(=O)N(CCC(=O)OCC)c4ccccn4)ccc3n2C)cc1	·	·	·	7%[57.5 µM]
COc1ccc(NC(=O)N2CCN3CCCCC3C2)cc1OC (stereo unspecified)	-5%	i	-2%	-6%
Cc1ccc(Nc2nc3nonc3nc2Nc2cccc(C(F)(F)F)c2)cc1Cl	1.3µM*	i	-91%	23%
CN1CCN(C(=O)c2ccc(Nc3nccc(-c4cccs4)n3)cc2Cl)CC1	·	·	·	-7%[57.5 µM]
COC(=O)c1cc(NC(=O)CCc2c(C)nc3cc(-c4ccccc4)nn3c2C)cc(C(=O)OC)c1	-25%	i	-20%	-1%
Cc1ccc(S(=O)(=O)Nc2cc(F)c(F)cc2C(=O)Nc2nc(-c3ccccc3)cs2)cc1	·	·	·	7%
CN1C(=O)c2ccccc2Sc2ccc(NC(=O)N3CCN(c4ccc(F)cc4)CC3)cc21	28µM*	i	-77%	5%
